RecA intein inh: blocks M. tuberculosis RecA intein splicing | P9WHJ3 | cell-free RecA intein splicing, fluorescence | inhibition, % (test concentration not listed) | 290,000 compounds, 0.75% hits; in the data active means inhibition above about 30%;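 further: 0% = vehicle wells and 100% = reference inhibitor control wells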
Mtb hypoxia rep: reduces hypoxia-regulated biosensor signal in M. tuberculosis. M. tuberculosis hypoxia-regulated fluorescent reporter, fluorescence. fluorescence inhibition, % (concentration not given with the values). AID 1159583. 300,000 compounds, 0.1% hits; in the data active means fluorescence inhibition mostly above about 23%, no sharp cut-off; inactive means mostly below about 17%
PrP UTR inh: inhibition of PrP 5' UTR reporter expression | cell-based PrP 5' UTR mRNA reporter, plate reader | inhibition, % (concentration not given with the values) | 340,000 compounds, 0.35% hits | AID 488862; in the data active means inhibition above about 52%; further: 0 = median of the neutral control wells
BJeLR viability: kills HRASV12-expressing BJeLR cells | AID 1554 | BJeLR (HRASV12) viability, CellTiter-Glo ATP luminescence, 48 h | 300,000 compounds, 0.17% hits | inhibition, % (test concentration not listed); in the data active means inhibition above about 50%
PrPC surface inh: reduces human prion protein on the cell surface | P04156 | cell surface PrPC, TR-FRET read-out | inhibition, % at 13.8 µM | 370,000 compounds, 0.43% hits | AID 720596; in the data active means inhibition above about 24%; further: 0% = median of the test wells and 100% = reference compound wells
SARS 3CLpro inh: SARS-CoV 3CLpro protease inhibition; inhibition, % at 6 µM; 290,000 compounds, 0.14% hits; AID 1706; recombinant SARS-CoV 3CLpro, quenched FRET peptide cleavage; in the data active means inhibition above about 12%
GFP chromophore: counter-screen GFP chromophore formation inhibition; EC50, µM; 2,100 compounds, 83% hits; AID 434968; shares compounds with RecA intein inh; cell-free GFP chromophore formation, fluorescence; call rule not given here
The depositor's hits bear a star; · = no result shown. In the library only some 1.4% were active in any assay of this set; here they are far more common.

SMILES | RecA intein inh | Mtb hypoxia rep | PrP UTR inh | BJeLR viability | PrPC surface inh | SARS 3CLpro inh | GFP chromophore
C=CCc1cccc(C=NNC(=O)C(C)Nc2ccc(C)cc2)c1O (stereo not given) | · | -2 | · | · | · | · | ·
COc1cc(/C=C2/SC(N)=NC2=O)ccc1Oc1ccc([N+](=O)[O-])cc1[N+](=O)[O-] | 1 | 25 | -19 | 8 | -12 | 2 | ·
CC1(CC(=O)NN=Cc2ccc(OCc3ccc(Cl)cc3Cl)cc2)OCCCO1 | · | 2 | · | · | · | · | ·
C(=N\Nc1nncc2ccccc12)/c1ccccn1 | 38* | · | 45 | 56* | -7 | -7 | 10*
FC(F)(F)c1cccc(Oc2nc(-c3ccccc3)nnc2C(F)(F)F)c1 | 58* | 0 | -18 | -2 | -7 | -4 | 1.5*
CC1=NNC(=O)C1CC(=O)N/N=C/C(C)=C/c1ccccc1 (stereo not given) | 6 | · | -20 | -6 | -2 | 2 | ·
O=C(O)CSc1cc(NS(=O)(=O)c2ccc(Cl)cc2)c2ccccc2c1O | 96* | · | -37 | -12 | -16 | 9 | 9.8*
COc1ccc(CN2C(=O)C(Cc3ccccc3)Nc3ncnc(N4CCOCC4)c32)cc1 (stereo not given) | 0 | -6 | -28 | -9 | 6 | · | ·
COc1ccccc1C(=O)O/N=C(\N)c1ccccn1 | -4 | 12 | -67 | 9 | -7 | 2 | ·
COCCNC(=O)C1CC1C(NP(=O)(c1ccccc1)c1ccccc1)c1ccccc1 (stereo not given) | · | 3 | · | · | · | · | ·
O=C(Nc1ccccc1)c1cc(C2CCCCN2S(=O)(=O)c2cccs2)on1 (stereo not given) | · | · | · | · | 22 | · | ·
CCCCCOP(=O)(OCCCCC)C1(NS(=O)(=O)c2ccccc2)C=CC(=O)c2ccccc21 (stereo not given) | 81* | 13 | -14 | -1 | -2 | 9 | 6.7*
NC(=O)C1(NC(=O)C2CC3(CC(c4cccc(NC(=O)C5CCC(=O)N5)c4)=NO3)CN2C(=O)c2cnccn2)CC1 (stereo not given) | · | 8 | · | · | · | · | ·
O=C1c2ccccc2-c2onc3ccc(N4CCCC4)c1c23 | 55* | 4 | -12 | 9 | -97 | -3 | 24*
O=C(CCCN1C(=O)/C(=C/c2cccs2)SC1=S)Nc1ccc(O)c(C(=O)O)c1 | · | · | · | · | · | 6 | ·
Cn1ccnc1Sc1cc(NCCCO)c([N+](=O)[O-])c2nonc12 | 67* | · | -25 | 8 | -28 | 4 | 14*
O=C1CSC(=S)N1N=Cc1ccc(O)c(O)c1O | · | 7 | · | · | · | · | ·
CCCCCCCCOC(=O)c1c(CSC(=N)N)n(C)c2cc(Br)c(OC(C)=O)cc12 | 90* | · | · | 10 | 1 | 7 | 2.4*
Cc1ccc(S(=O)(=O)c2c(N)n(CCC(C)C)c3nc4ccccc4nc23)cc1 | 85* | 2 | -7 | -1 | 6 | 3 | 11*
COc1cccc(CN2CCSCC2)c1OC | -4 | -4 | -14 | 6 | 6 | -1 | ·
O=C1C=C(N2CCCCC2)c2ccccc2C1=O | 98* | 0 | · | -1 | -14 | · | 2*
O=C1CN(C(=O)CSc2nc3cc(Cl)ccc3c(=O)n2Cc2ccccc2)c2ccccc2N1 | 9 | -7 | -1 | -8 | -8 | 5 | ·
Cc1ccc(NC2=CC(=O)C(=O)c3ccccc32)cc1 | 54* | · | -5 | -1 | -15 | 1 | 1.2*
FC(F)(F)c1nnc(-c2ccccc2)nc1Sc1ccccc1 | 63* | · | -20 | -6 | 3 | 1 | 27*
COc1ccccc1C=NNC(=O)c1c(C)nc2ccc(Cl)cn12 | · | 2 | · | · | · | · | ·
SMILES | RecA intein inh | Mtb hypoxia rep | PrP UTR inh | BJeLR viability | PrPC surface inh | SARS 3CLpro inh | GFP chromophore
Cc1cc(C)n2nc(C(=O)NN=Cc3ccccc3C)nc2n1 | · | -4 | · | · | · | · | ·
CCC(=NNC(=O)Nc1ccccc1)c1ccccc1 | · | 3 | · | · | · | · | ·
O=[N+]([O-])c1ccc2c(c1N1CCCCC1)=NC1(CCCCC1)[N+]=2[O-] | 2 | 15 | -18 | -2 | -39 | 3 | ·
COc1ccc(/C(N)=N/OC(=O)CCc2ccccc2)cc1OC | 4 | 3 | -22 | -8 | 5 | 5 | ·
N#CC1=C(N)C(C#N)(C#N)C(c2cccnc2)C2CN(C(=O)OCc3ccccc3)CC=C12 (stereo not given) | 45* | 7 | -9 | -15 | 1 | 3 | 4.4*
COc1cc(C(=O)Nc2scc(-c3ccccc3)c2C(=O)O)cc(OC)c1OC | · | 14 | -14 | -10 | -1 | 6 | ·
CN(C(=O)C(Cl)Cl)c1ccc(OC(=O)c2ccco2)cc1 | 36* | 13 | -9 | 1 | 1 | -2 | >38
CCCc1[nH]nc2c1C(c1cccc(OC)c1)C(C#N)=C(N)O2 (stereo not given) | 42* | -2 | -4 | 8 | -2 | 4 | 38*
CC1=NN(c2ccccc2)C(=O)/C1=C/c1c(O)n(-c2ccc(F)c(Cl)c2)[nH]c1=O | 50* | 12 | · | 1 | · | 4 | 32*
O=C(CN1CCOCC1)Nc1ncc(Cc2ccccc2Cl)s1 | 2 | 17 | -30 | -8 | 4 | 6 | ·
O=C(Nc1c2c(nn1-c1ccc(Cl)cc1)CS(=O)(=O)C2)c1ccc2c(c1)OCO2 | -1 | 8 | · | 10 | -7 | 0 | ·
CN(C)CCSc1nnc2[nH]c3ccccc3c2n1 | 32* | 3 | -14 | 12 | -31 | 2 | 9.4*
Cc1c(C)c2c(C)[nH]nc2oc1=O | 2 | 3 | -58 | 2 | 1 | 1 | ·
COC(=O)C1C[C@@]2(O)C(O)C(O)C(O)CC2N1Cc1ccc(Cl)cc1 (stereo not given in full) | · | 13 | · | · | · | · | ·
COc1ccc(-c2ccc(C3C(C#N)=C(N)Oc4n[nH]c(C)c43)o2)cc1 (stereo not given) | · | 6 | -38 | 1 | -15 | -1 | ·
COc1cc(C(=O)NC2CCCCN(Cc3cccc(Cl)c3)C2=O)cc(OC)c1OC (stereo not given) | · | · | · | · | 2 | · | ·
Cc1[nH]n(-c2ccccc2)c(=O)c1C(C[N+](=O)[O-])c1ccc(Br)cc1 (stereo not given) | 77* | · | -1 | 1 | 1 | -3 | 17*
Cc1ccc2nc(-c3cccs3)oc(=O)c2c1 | 32* | 17 | 11 | 2 | 3 | -1 | >38
Cc1ccc(NC2=C(Cl)C(=O)c3ccccc3C2=O)cc1 | 4 | 12 | -60 | 7 | -6 | -4 | ·
CC(C)CN1CCC(=O)N(C(COc2ccccc2)Cc2ccccc2)CC1 (stereo not given) | · | 7 | · | · | · | · | ·

Assay outcomes from PubChem.
